The list is not random: actives were taken first. Their share in the collection is about 1.4%.
eLon inh – E. coli protease La inhibition. P0A9M0. purified E. coli Lon protease, fluorescence polarization. inhibition, % at 7.94 µM. 360,000 compounds, 0.42% hits. AID 602123; in the data active = inhibition above about 13%, passing the limit was not always enough;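 also: 0% = enzyme with probe and DMSO and 100% = no enzyme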
GLD-1 TGE inh – GLD-1-TGE RNA interaction inhibition (C. elegans); Q17339; purified GLD-1 + fluorescein TGE RNA, fluorescence polarization; inhibition, % at 5.96 µM; 320,000 compounds, 0.44% hits; AID 2280;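 active = percent inhibition above a per-plate cutoff, the plate mean of test compounds plus 3 SD, cut at about 30% in these data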;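 also: 0% = DMSO wells with GLD-1 and probe and 100% = wells lacking GLD-1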
MEX-5 binding – C. elegans MEX-5 TCR-2 RNA binding activity | MEX-5/FITC-TCR2 RNA binding, fluorescence polarization; hits give low values | activity score (negative = inhibition of binding), % at 10 µM | 300,000 compounds, 0.38% hits | AID 1832;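 active = inhibition past about -25% in most replicates, and total fluorescence under double the plate's negative control median, limit read from the data; inconclusive = replicates evenly split on the limit, or fluorescence at least double controls; inactive = too little inhibition in most replicates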;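 also: 0% = DMSO and -100% = 5 µM competing unlabeled TCR2 RNA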
Bcl-xL primary – Bcl-xL (human) inhibition; GST-Bcl-xL / FITC-Bim BH3 peptide fluorescence polarization; inhibition, % at 10.9 µM; 320,000 compounds, 0.7% hits; AID 2129;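 active = inhibition above the mean of all tested compounds plus 3 SD, cutoff set per campaign, cut at about 30% in these data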;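 also: 0% = DMSO wells and 100% = unlabeled Bim-BH3 peptide competitor; inhibitors lower millipolarization by displacing the labeled peptide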
Target sequence (Q07817 whole entry, looked up): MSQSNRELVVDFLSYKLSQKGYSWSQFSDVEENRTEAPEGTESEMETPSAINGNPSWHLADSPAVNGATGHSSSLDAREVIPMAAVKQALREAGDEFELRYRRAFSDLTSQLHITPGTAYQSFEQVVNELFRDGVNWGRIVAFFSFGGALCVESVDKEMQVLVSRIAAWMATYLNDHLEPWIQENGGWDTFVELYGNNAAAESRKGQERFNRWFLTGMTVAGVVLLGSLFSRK
MCL1-BIM inh – inhibitors of human MCL1 binding to BIM-BH3 peptide; Q07820; GST-MCL1 / FITC-Bim-BH3 fluorescence polarization; inhibition, % at 10.9 µM; 320,000 compounds, 0.68% hits;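 active = inhibition above the mean inhibition of all tested compounds plus 3 SD, set per campaign, cut at about 40% in these data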;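 also: 0% = DMSO wells and 100% = unlabeled Bim-BH3 peptide control; higher means more loss of mP so more displacement of Bim peptide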
Target sequence (Q07820 whole entry, looked up): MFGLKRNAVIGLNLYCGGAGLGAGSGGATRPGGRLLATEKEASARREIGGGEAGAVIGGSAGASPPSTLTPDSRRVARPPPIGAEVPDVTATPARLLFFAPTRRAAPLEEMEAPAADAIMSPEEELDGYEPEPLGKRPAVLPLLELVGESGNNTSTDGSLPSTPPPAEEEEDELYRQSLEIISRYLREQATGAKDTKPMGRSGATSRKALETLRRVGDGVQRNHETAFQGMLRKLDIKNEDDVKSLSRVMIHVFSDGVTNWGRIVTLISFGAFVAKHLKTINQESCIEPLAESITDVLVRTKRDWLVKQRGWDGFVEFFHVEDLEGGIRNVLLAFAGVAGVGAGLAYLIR
BCLXL inh confirm – Bcl-xL (human) inhibition, MCL1 counter-screen confirmation. inhibition, % at 10.9 µM. shares compounds with MCL1-BIM inh. 1,700 compounds, 54% hits. GST-Bcl-xL / FITC-Bim BH3 peptide FP binding;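 active = inhibition above a cutoff equal to the mean inhibition of all tested compounds plus 3 SD, cut at about 30% in these data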;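 also: 0% = DMSO wells and 100% = unlabeled Bim BH3 control peptide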
MCL1 inh confirm – MCL1-BIM-BH3 interaction inhibition, confirmation. shares compounds with MCL1-BIM inh. AID 2168. 1,700 compounds, 61% hits. inhibition, % at 10.9 µM. GST-MCL1 / FITC-Bim-BH3 fluorescence polarization;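 active = inhibition above the average of all tested compounds plus 3 SD, cut at about 40% in these data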;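 also: 0% = DMSO wells and 100% = unlabeled Bim-BH3 control peptide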
Numbers without * were called inactive; ? = inconclusive; nt = no result shown; + = active, no number.

SMILES | eLon inh | GLD-1 TGE inh | MEX-5 binding | Bcl-xL primary | MCL1-BIM inh | BCLXL inh confirm | MCL1 inh confirm
NC(=O)c1cc([N+](=O)[O-])ccc1NCc1cnccn1 | 8 | -2 | nt | 1 | 0 | nt | nt
CCCCC1=CC2=CC(=O)C(C)(OC(=O)CCC(=O)OC)C(=O)C2=CO1 (stereo unspecified) | nt | 54* | -27* | 42* | 62* | 16 | 51*
O=C(COC(=O)c1ccc([N+](=O)[O-])s1)Nc1ncc(C(F)(F)F)cc1Cl | -21 | 2 | -2 | 13 | + | 12 | 16
Nc1cccnc1Oc1ccccc1F | -1 | 1 | -3 | 7 | 7 | nt | nt
Cc1nnc(NC(=O)CSc2ncc(-c3ccccc3)[nH]2)s1 | -3 | 4 | -7 | 2 | 0 | nt | nt
CC1CCN(CCCNC(=O)c2cc3c(=O)n(C)c4ccccc4c3n2C)CC1 | -2 | -2 | 0 | 6 | 4 | nt | nt
O=C(O)C1Sc2[nH]c(=O)sc2C2c3ccc(O)cc3OC(=O)C12 (stereo unspecified) | -28 | 73* | ? | 67* | 82* | 46* | 49*
O=C(O)c1ccccc1/C=N/NC(=O)c1cc(-c2ccco2)nc2ccccc12 | -11 | 3 | -16 | 25 | 64* | 42* | 91*
O=C1CCCC2=C1C(c1ccc(O)c(O)c1)Nc1ccc3ncccc3c12 (stereo unspecified) | 3 | 7 | -7 | 36* | 50* | 41* | 57*
COc1ccccc1C1C(C(N)=O)=C(C)Nc2nc(-c3ccc(Cl)cc3)nn21 (stereo unspecified) | -1 | 2 | -2 | 3 | 7 | nt | nt
COC(=O)C1=C(C)N(C)C(=O)NC1c1cc2c(cc1[N+](=O)[O-])OCO2 (stereo unspecified) | 0 | 28 | -6 | 59* | 54* | 44* | 40*
CCc1c(C)[nH]c2ccc(OC)cc2c1=S | -1 | nt | nt | nt | nt | nt | nt
CN(C)C1CN(Cc2cn(Cc3ccc(Cl)cc3)nn2)S(=O)(=O)C1 (stereo unspecified) | -5 | nt | nt | nt | nt | nt | nt
CC1(C)CC(=O)C2=C(C1)OC(N)=C(C#N)C21CCN(Cc2ccccc2)CC1 | -3 | 30 | -15 | 74* | 73* | 63* | 70*
CC(=O)OCC1=C(C(=O)O)N2C(=O)C(NC(=O)CCn3nc(C)c(Cl)c3C)C2SC1 (stereo unspecified) | -3 | -4 | -3 | 6 | 6 | nt | nt
Cc1ccc(S(=O)(=O)NC(C(=O)Oc2ccc3c(C(F)(F)F)cc(=O)oc3c2)c2ccccc2)cc1 (stereo unspecified) | -2 | 47* | -8 | 45* | 42* | nt | nt
Cn1c(N)c(C(=O)CSc2nnc(C3CC3)n2-c2ccccc2)c(=O)n(C)c1=O | -11 | 1 | nt | 3 | 58* | 4 | 5
COc1ccccc1-c1csc(C(NC(C)=O)c2ccccc2)n1 (stereo unspecified) | -1 | nt | nt | nt | nt | nt | nt
CCNC(=O)C1(C)CCCN(C(=O)c2cc(C)nn2C(C)(C)C)C1 (stereo unspecified) | 5 | nt | nt | nt | nt | nt | nt
COc1ccc(N/C(=C(/C(Cl)=C(Cl)Cl)[N+](=O)[O-])n2nnc3ccccc32)cc1OC | nt | 37* | -7 | 97* | 104* | 30 | 21
Cc1ccc(OCC(=O)c2c(N)n(C)c(=O)n(C)c2=O)c([N+](=O)[O-])n1 | 5 | 14 | nt | 36* | 72* | 23 | 59*
C[C@@H]1O[C@@H](OC[C@@H]2O[C@H](Oc3c(-c4ccc(O)cc4)oc4cc(O)cc(O)c4c3=O)[C@@H](O)[C@H](O)[C@H]2O)[C@H](O)[C@H](O)[C@H]1O | 3 | 0 | nt | nt | nt | nt | nt
O=C(Nc1ccccc1Cl)c1cc(C2CCCN(C(=O)c3cccc(O)c3)C2)on1 (stereo unspecified) | -10 | nt | nt | nt | nt | nt | nt
OC(c1cccc(Cl)c1)c1ncc(-c2ccc(C(F)(F)F)cc2)[nH]1 (stereo unspecified) | 2 | nt | nt | nt | nt | nt | nt
Cc1cc(C)c2c(c1)NC(C(=O)O)C1CC=CC21 (stereo unspecified) | -11 | 3 | -38* | 69* | 115* | 45* | 92*
SMILES | eLon inh | GLD-1 TGE inh | MEX-5 binding | Bcl-xL primary | MCL1-BIM inh | BCLXL inh confirm | MCL1 inh confirm
C[C@H](NS(=O)(=O)OCC(Cl)(Cl)Cl)C1CC1c1ccccc1 (stereo partly specified) | -2 | 10 | 2 | 5 | 47* | 15 | 61*
O=C1C2CC=C(Cl)CC2C(=O)N1CCCCCCN1C(=O)C2CC=C(Cl)CC2C1=O (stereo unspecified) | 32 | 15 | -28* | 30 | 40* | 33* | 55*
COCCn1c(C)c(C)c(S(=O)(=O)c2ccccc2)c1N | 8 | 29 | 2 | 68* | 72* | 44* | 62*
CN1CCN(c2cc(-c3cccc(C(=O)O)c3)nc3ccnn23)CC1 | -2 | nt | nt | nt | nt | nt | nt
COc1ccccc1NS(=O)(=O)c1ccc(N/N=C/c2ccccc2OCC(=O)O)c([N+](=O)[O-])c1 | 9 | 94* | 2 | 136* | 141* | 184* | +
O=C(NCc1cccnc1)c1cc(C2CCCN(S(=O)(=O)c3ccccc3)C2)on1 (stereo unspecified) | -6 | nt | nt | nt | nt | nt | nt
COc1cc(/C=C(/C#N)c2nc3ccccc3[nH]2)ccc1OCc1ccc(C(=O)O)o1 | -10 | 3 | -2 | -3 | -11 | nt | nt
COc1cccc(C(=O)NC(=S)Nc2cccnc2)c1 | 5 | 2 | 0 | 8 | 6 | nt | nt
CCOC(=O)C(C)Sc1nnc(Cc2cc(=O)[nH]c(=O)[nH]2)n1-c1ccc(OCC)cc1 (stereo unspecified) | -3 | 5 | nt | 0 | -6 | nt | nt
O=c1[nH]c(=S)[nH]c2c1[C@H](CCc1cccc(Cl)c1)O[C@H](C1CCCC1)C2 | -12 | nt | nt | nt | nt | nt | nt
COc1ccc(NC(=O)c2ccc(-c3nn(C)c(=O)c4ccccc34)cc2)cc1 | -2 | 5 | -2 | 16 | 45* | -4 | -7
CCN1CCN(Cc2ccc(NC(=O)c3ccc(C)c(NC(=O)c4ccno4)c3)cc2C(F)(F)F)CC1 | 4 | -3 | 3 | 4 | 3 | nt | nt
CCCS(=O)(=O)NC(=O)C1(C)CCCN(C(=O)c2cccc(C)c2C)C1 (stereo unspecified) | -11 | nt | nt | nt | nt | nt | nt
NC(=O)c1cccnc1Oc1ccc(Cl)cc1Cl | 5 | -3 | 3 | 1 | 54* | 6 | -1
COC(=O)CCC(=O)OC1(C)C(=O)C=C2C=C3CCCN3C=C2C1=O (stereo unspecified) | -2 | 12 | -6 | 22 | 48* | 33* | 32
COCCNC(=O)CCC(=O)NNc1nc2ccccc2c2nc(C)nn12 | 6 | -4 | -45* | 3 | -4 | nt | nt
CC(=O)OCC1=C(C(=O)O)N2C(=O)C(NC(=O)CCn3nc(C(F)(F)F)c(Br)c3C3CC3)C2SC1 (stereo unspecified) | -1 | -1 | -4 | 9 | 65* | 24 | 96*
CC(C)C[C@H]1C(=O)N2CCC[C@H]2[C@]2(O)O[C@](NC(=O)C3C=C4c5cccc6[nH]c(Br)c(c56)C[C@H]4N(C)C3)(C(C)C)C(=O)N12 (stereo partly specified) | 56 | 92* | 2 | 100* | 115* | 16 | 19

Screening data as filed in PubChem.
